# Shown are actives, neighbours in structure and some others; about 3.6% of the full set was active somewhere.
# PLK1 PBD inh: qHTS for Inhibitors of PLK1-PDB (polo-like kinase 1 - polo-box domain): Primary Screen; Serine/threonine-protein kinase PLK1 (Homo sapiens), P53350; Plk1 PBD binding of FITC phosphopeptide, fluorescence polarization; Potency, µM, without a hit: max response, negative = inhibition, most hits filed as inhibitors; 360,000 tested, 2.8% active; further: potency means the concentration at half of the fitted maximal effect; series mostly up to about 57 µM; on the % scale 0 is the no-effect control and ±100 the full control effect; nearly all actives have a fitted effect of over 65% in size
# Rango dissoc inh: qHTS Assay for Inhibitors of RanGTP induced Rango (Ran-regulated importin-beta cargo) - Importin beta complex dissociation; Snurportin-1 (Homo sapiens) + GTP-binding nuclear protein Ran (Homo sapiens) + Importin …; Biochemical FRET Rango-importin beta, RanGTP-induced dissociation; Potency, µM (titrated, usually from 46.1 µM), for inactives: top-dose activity change, negative = inhibition; 340,000 tested, 0.071% active; AID 540253, 2011; calls by dose curve; further: potency means the concentration at half of the fitted maximal effect; % of control where 0% means no effect; nearly all actives have a fitted effect of over 45% in size
#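 Rango FRET biosensor (snurportin-1 IBB flanked by N-terminal EYFP and C-terminal CFP10) at 0.1 uM, with 0.25 uM importin beta in PBS, 1mM DTT, 0.02% Tween-20, 0.1% BSA. 0.6 uM Ran, 2mM GTP and 0.2 uM RCC1 were then added for 45 min at room temperature. Inhibition read as loss of FRET rise.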
# Rango-impB inh: qHTS Assay for Inhibitors of Rango (Ran-regulated importin-beta cargo) - Importin beta complex formation. Importin subunit beta-1 (Homo sapiens), Q14974. Rango CFP/YFP FRET sensor + importin beta, 45 min. Potency, µM (top dose mostly 92.2 µM), for the others: top-dose inhibition of complex formation. 340,000 tested, 0.031% active. AID 540263, 2011; calls by dose curve;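 further: potency means the concentration at half of the fitted maximal effect; 0% = DMSO wells and 100% = buffer wells lacking importin beta; nearly all actives have a fitted effect of over 15% in size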
# Target sequence (Q14974 whole entry, looked up): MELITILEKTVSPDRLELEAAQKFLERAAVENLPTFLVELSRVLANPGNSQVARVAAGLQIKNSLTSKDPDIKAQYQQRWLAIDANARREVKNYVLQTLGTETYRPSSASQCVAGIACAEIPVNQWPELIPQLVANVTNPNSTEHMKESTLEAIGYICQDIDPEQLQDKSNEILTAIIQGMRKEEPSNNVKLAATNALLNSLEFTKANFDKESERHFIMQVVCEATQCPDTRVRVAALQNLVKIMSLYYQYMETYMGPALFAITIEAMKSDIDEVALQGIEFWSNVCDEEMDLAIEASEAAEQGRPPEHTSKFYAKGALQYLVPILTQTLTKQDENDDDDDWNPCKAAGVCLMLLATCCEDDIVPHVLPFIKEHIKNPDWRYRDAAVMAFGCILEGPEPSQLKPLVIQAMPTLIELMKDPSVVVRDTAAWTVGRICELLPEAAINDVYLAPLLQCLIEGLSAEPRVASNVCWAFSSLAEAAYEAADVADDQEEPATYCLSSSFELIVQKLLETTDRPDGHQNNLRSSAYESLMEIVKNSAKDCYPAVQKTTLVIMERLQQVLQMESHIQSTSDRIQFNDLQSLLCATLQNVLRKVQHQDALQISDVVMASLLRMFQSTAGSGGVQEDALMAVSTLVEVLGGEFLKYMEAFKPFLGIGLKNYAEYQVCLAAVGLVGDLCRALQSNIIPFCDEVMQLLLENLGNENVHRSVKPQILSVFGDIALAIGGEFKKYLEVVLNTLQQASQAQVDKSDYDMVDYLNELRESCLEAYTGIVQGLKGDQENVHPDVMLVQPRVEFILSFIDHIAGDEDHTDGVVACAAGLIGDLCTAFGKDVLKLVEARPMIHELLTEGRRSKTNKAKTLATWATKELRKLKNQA
#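 FRET biosensor (snurportin 1 IBB flanked by EYFP and cerulean), 50 nM, with compound 5 min, then 0.125 microM importin beta in PBS, 1 mM DTT, 0.02% Tween-20, 0.1% BSA. CFP/YFP ratio read after 45 min at room temperature; pre-read flags interference.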
# KAT2A inh: qHTS Assay for Inhibitors of GCN5L2. Histone acetyltransferase KAT2A (Homo sapiens), Q92830. Potency, µM (titrated, usually from 58.9 µM), for inactives: top-dose activity change, negative = inhibition, usual class: inhibitors. GCN5L2 HAT assay, ThioGlo1 CoA-SH fluorescence. 390,000 tested, 0.21% active; further: potency means the concentration at half of the fitted maximal effect; on the % scale 0 is the no-effect control and ±100 the full control effect
#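 Titration-based screen in which CoA formation is detected via maleimide probe ThioGlo1 (50uM) turning fluorescent on thiol reaction; substrates H3(1-25) 75uM and acetyl-CoA 70uM, GCN5L2 20nM, 20 min incubation at room temperature.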
# VDR inh: Inhibitors of the vitamin D receptor (VDR): qHTS; Vitamin D3 receptor (Homo sapiens), P11473; VDR-SRC2-3 peptide fluorescence polarization, 2 h; Potency, µM, for the others: max response, negative = inhibition, actives largely listed as inhibitors; 400,000 tested, 0.93% active; AID 504847, 2011; further: potency means the concentration at half of the fitted maximal effect; on the % scale 0 is the no-effect control and ±100 the full control effect
#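 Reagent solutions, kept cold and dark, are dispensed first; compounds are then pinned in at 23 nl, plates briefly spun, and incubated 2 h at ambient temperature. Inhibition of VDR–SRC2-3 peptide binding is read by fluorescence polarization.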
# PI5P4Ka inh: qHTS for Inhibitors of phosphatidylinositol 5-phosphate 4-kinase (PI5P4K); Phosphatidylinositol 5-phosphate 4-kinase type-2 alpha (Homo sapiens), P48426; PI5P4Kalpha enzyme, ADP-Glo luminescence, 60 min; hits give low values; max response, %; 330,000 tested, 1.2% active; AID 652105, 2013; active means max response of -50% or lower; inconclusive means between -30% and -50%; inactive means -30% or higher; further: value at the top dose of about 77 µM; on the % scale 0 is the no-effect control and ±100 the full control effect
#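 PI5P4Kalpha ADP-Glo assay; 5 microM ATP final; 60 min RT reaction; HEPES pH 7.4/EGTA/CHAPS, 5% DMSO; controls lacking substrate or enzyme; luminescent end-point.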
# * marks the source's active call; other numbers are inactive results; ? = inconclusive; . = no result given. Unless noted, the call rests on the fitted dose curve; in most records, active means well fitted curve in the direction sought with a large enough effect; inconclusive means small, poorly fitted or top-dose-only effect, or another doubt; inactive means no such curve, though single readings can be large; an effect the other way counts as inactive or inconclusive.
SMILES,PLK1 PBD inh,Rango dissoc inh,Rango-impB inh,KAT2A inh,VDR inh,PI5P4Ka inh
O=C1C(c2ccccc2)=[N+]([O-])c2ccccc21,0.17µM*,-27%,?,-12%,4µM*,-6
O=C(COc1ccccc1/C=C\c1nc(O)c([N+](=O)[O-])c(=O)[nH]1)Nc1ccccc1,-18%,1%,-6%,-6%,?,-55*
Cc1ccc(Cc2cnc(N3C(=N)SC(c4ccccc4)C3=O)s2)cc1 (stereo not drawn),-7%,2%,-1%,-5%,-26%,-73*
Cc1ccc(/C=C2\SC(=S)N(C3CCS(=O)(=O)C3)C2=O)o1 (stereo not drawn),19µM*,-7%,?,-13%,-12%,-53*
CCN(CC)CCC(=O)N1C/C(=C/c2ccccc2)C(=O)/C(=C\c2ccccc2)C1,-15%,-2%,-2%,.,45µM*,16
CCS(=O)(=O)c1nn2c(N)c(/C=C3/C=CC(=O)C(OC)=C3)c(=O)nc2s1,63%,?,?,-2%,-15%,-84*
CN(C)/C=C1\NC(=S)N(c2ccc(Cl)cc2)C1=O,27µM*,5%,-1%,-3%,1%,-26
COc1ccc(CCN2C(=O)CC(NC34CC5CC(CC(C5)C3)C4)C2=O)cc1OC (stereo not drawn),-10%,-6%,-1%,0%,14%,2
O=[N+]([O-])c1cc(Cl)cc(/C=N\Nc2ccccn2)c1O,3.4µM*,1%,4%,-4%,?,-60*
Cc1ccc(/C=N/N=C/c2ccc(C)cc2)cc1,21µM*,-3%,0%,-3%,-15%,-3
O=C1NC(=Nc2ccccc2Cl)S/C1=C\c1ccc(C(=O)O)cc1,-28%,11%,0%,-1%,-26%,-65*
COC(=O)CC1(C(=O)OC)Nc2cc(Cl)c(Cl)cc2S(=O)(=O)N1O (stereo not drawn),9.5µM*,.,.,.,.,-3
Cc1onc(-c2c(F)cccc2Cl)c1C(=O)NCc1ccco1,-1%,-4%,-1%,-6%,2%,1
COc1ccc(N2CC(NC(=O)c3ccc4c(c3)OCO4)CC2=O)cc1 (stereo not drawn),.,.,.,-9%,4%,.
O=C(O)c1ccc(CN(Cc2ccccc2)S(=O)(=O)c2ccc(Cl)cc2)cc1,24µM*,-3%,-2%,-2%,?,0
COC(=O)c1ccc2nc(NC(=O)CN3C(=O)CCC3=O)sc2c1,12µM*,2%,6%,-1%,-1%,?
Brc1cccc(CNCCCN2CCOCC2)c1,27µM*,-12%,-4%,-6%,-28%,-21
COc1ccc(-c2cc(C(F)(F)F)nc(N)n2)cc1,-9%,0%,1%,1%,-8%,1
CC(C)C(c1nnnn1Cc1cccs1)N1CCN(C(=O)c2ccco2)CC1 (stereo not drawn),19µM*,-4%,1%,-4%,-9%,-14
O=c1[nH]cc(C#Cc2ccccc2)c2ncncc12,.,.,.,.,4%,.
NC(=S)N=Nc1ccc(NN=C(N)N)cc1,3.8µM*,-6%,0%,?,18µM*,-84*
CCOC(=O)c1c(SCC(=O)Nc2nc3ccc(C)cc3s2)nc(=O)[nH]c1C,.,.,.,-1%,-2%,.
C=CCn1c(SCC(=O)Nc2cc(C)on2)nc2sc3c(c2c1=O)CCCC3,27µM*,-7%,3%,1%,7%,-6
CCSc1nnc2c(n1)OC(CC)N(C(C)=O)c1ccccc1-2 (stereo not drawn),.,.,.,-5%,11%,.
Cc1cc(=O)nc2c3ccccc3n(C(C)C(=O)NCCC(C)C)n12 (stereo not drawn),27µM*,9%,0%,-5%,-28%,-2
SMILES,PLK1 PBD inh,Rango dissoc inh,Rango-impB inh,KAT2A inh,VDR inh,PI5P4Ka inh
Cc1nnc(N2C(=O)C(O)=C(C(=O)c3ccco3)C2c2cccc([N+](=O)[O-])c2)s1 (stereo not drawn),-6%,0%,4%,-8%,-13%,0
COc1ccc(/C=C2\SC(=Nc3ccccc3Cl)NC2=O)c(OC)c1,?,.,.,.,.,-20
CSc1cc(-c2ccccc2)n(Cc2ccc(Cl)cc2Cl)c(=O)c1C#N,3.4µM*,0%,0%,-2%,-26%,-29
COc1ccc(C(C)(C)C)cc1NC(=S)NCCN1CCOCC1,24µM*,-6%,3%,4%,6%,8
CCN(CC)CC(=O)Nc1ccc(C)cc1C(=O)c1ccccc1,-1%,0%,-5%,4%,-24%,2
Cc1c(OCC(=O)NC(Cc2ccc(Cl)cc2)C(=O)O)ccc2c(-c3ccccc3)cc(=O)oc12 (stereo not drawn),67µM*,7%,8%,?,-11%,1
CN1CCN(C2=C(Cl)C(=O)N(c3ccc(Cl)c(Cl)c3)C2=O)CC1,27µM*,1%,1%,-13%,?,5
Cc1oc2ncn(CC(C)C)c(=O)c2c1C(=O)NCCc1ccc(Cl)cc1,.,.,.,3%,7%,.
CC(C)c1ccc2oc(-c3cccc(NC(=O)c4ccc5c(c4)OCCO5)c3)nc2c1,.,.,.,-7%,2%,.
C=Cc1ccc(Cn2c(C(=O)O)c(CNC3CCCCC3)c3ccc(OC)cc32)cc1,.,.,.,?,5%,.
CCNc1ccccc1CP(=O)(c1ccccc1)c1ccccc1O (stereo not drawn),21µM*,-8%,6%,-15%,20µM*,?
COc1cc(OC)c2c(c1C(CCN1CCN(c3ccccc3)CC1)c1ccc(N(C)C)cc1)OC(=O)CC2c1ccc(N(C)C)cc1 (stereo not drawn),.,.,.,.,-6%,.
NC(=O)c1ccccc1NC(=S)NC(=O)CCc1ccccc1,15µM*,0%,2%,-14%,?,?
C=CC(C)=C[C@@]1(C)SC(=O)C(C)=C1O,.,.,.,4%,-7%,.
C=C(C)CN(CC)c1nc(N)c(C#N)c(CC#N)c1C#N,-1%,-28%,?,-4%,5%,?
